Test results published in PubChem BioAssay (NCI).
Compounds without any hit were thinned out: in the full panel of roughly 83,000, 20% have a hit.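 For each line, cells grew in 96-well plates with the test compound present at a single concentration for 48 hours.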 Values without a mark were called inactive. Activity calls are given as the source filed them. The calls were made as follows: active = growth percent below 10; inactive = the rest.

Key:
Test in all cases: NCI-60 one-dose screen, 48 h (100 = growth as untreated, 0 = no growth, -100 = all killed)
Conditions in all cases: 10 µM unless noted
[1] = tested on: HCT-15 colon
[2] = tested on: HT29 colon
[3] = tested on: SNB-75 CNS
[4] = tested on: SNB-19 CNS
[5] = tested on: U251 CNS
[6] = tested on: PC-3 prostate
[7] = tested on: SK-MEL-5 melanoma
[8] = tested on: UACC-62 melanoma
[9] = tested on: LOX IMVI melanoma
[10] = tested on: SK-MEL-28 melanoma

Molecule CCS(=O)(=O)Nc1ccc(C(=O)CC2(O)C(=O)Nc3ccccc32)cc1 (stereo not given) has a growth [1] of 100%, a growth [2] of 113% and a growth [3] of 69.2%. It also gave a growth [4] of 101%, a growth [5] of 105% and a growth [6] of 92.4%. The growth [7] was 99.8%, the growth [8] was 96.9% and the growth [9] was 94.6%. It also gave a growth [10] of 109%.

For O=C(CSc1nc2ccccc2c(=O)n1-c1ccc(S(=O)(=O)Nc2ccc(Cl)nn2)cc1)Nc1ccc(S(=O)(=O)Nc2ccc(Cl)nn2)cc1, the growth [1] was 100%, the growth [2] was 106% and the growth [3] was 96.1%. For the same molecule, the growth [4] was 101%, the growth [5] was 102% and the growth [6] was 100%. The growth [7] was 97.2%, the growth [8] was 94% and the growth [9] was 90.4%. For the same molecule, the growth [10] was 106%.

For CCCC[n+]1ccc(SCC(=O)n2ccc3ccccc32)c2ccccc21, the growth [1] was 103%, the growth [2] was 96.9% and the growth [3] was 92.7%. It also gave a growth [4] of 97.4%, a growth [5] of 89.3% and a growth [6] of 90.9%. The growth [7] was 85.8%, the growth [8] was 77.7% and the growth [9] was 101%. It also gave a growth [10] of 109%.

With Cc1ccc2c(n1)C(=O)C(Cl)=C(Nc1cccc(C)c1C)C2=O the growth [1] was 9.66% (active), the growth [2] was 87.6% and the growth [3] was 61.2%. For the same molecule, the growth [4] was 13.3%, the growth [5] was -7.55% (active) and the growth [6] was 12.4%. For the same molecule, the growth [7] was -66.1% (active), the growth [8] was 0.0061% (active) and the growth [9] was -21.1% (active). For the same molecule, the growth [10] was 6.66% (active).

With CCc1cc(OC(=O)N2CCN(CCC(C)(COC(C)(C)C)COC(C)(C)C)CC2)ccc1Nc1cc(-c2ccc(-n3cccn3)cc2)[nH]n1 the growth [1] was 65.9%, the growth [2] was 47.3% and the growth [3] was 48.7%. For the same molecule, the growth [4] was 86.2%, the growth [5] was 74.9% and the growth [6] was 53.9%. The growth [7] was 90.8%, the growth [8] was 85.8% and the growth [9] was 104%. It also gave a growth [10] of 96.6%.

COc1cc(/C=N\NC(=O)c2ccc3nc(-c4ccc(Br)cc4)[nH]c3c2)cc(OC)c1OC gave a growth [1] of 79.4%, a growth [2] of 25.3% and a growth [3] of 57.1%. The growth [4] was 59.3%, the growth [5] was 45.1% and the growth [6] was 46.2%. The growth [7] was 27.5%, the growth [8] was 28.1% and the growth [9] was 35.2%. The growth [10] was 30.2%.

With COc1ccc(/C(=N\NC(N)=S)c2ccc(Cl)cc2)cc1OC the growth [1] was 16%, the growth [2] was -1.79% (active) and the growth [3] was -8.75% (active). The growth [4] was 24.1%, the growth [5] was 22.4% and the growth [6] was 36.4%. For the same molecule, the growth [7] was 21.9%, the growth [8] was 18.9% and the growth [9] was 40.5%. It also gave a growth [10] of 47.6%.

For C=C(C=O)[C@@H]1CC[C@]2(C(=O)O)CC[C@]3(C)C(CC[C@@H]4[C@@](C)(CCC#N)[C@H](C(=C)C=O)CC[C@]43C)[C@@H]12 (stereo not given in full), the growth [1] was 4.88% (active), the growth [2] was 0.538% (active) and the growth [3] was 59%. The growth [4] was 62.7%, the growth [5] was 5.39% (active) and the growth [6] was 30.3%. For the same molecule, the growth [7] was 26.3%, the growth [8] was 30.9% and the growth [9] was -81.7% (active). For the same molecule, the growth [10] was -5.57% (active).

With O=C(CCCCCCNC(=O)C(O)(O)C(F)(F)F)Nc1ccc(Cl)cc1 the growth [1] was 39.1%, the growth [2] was 5.13% (active) and the growth [3] was 42.5%. It also gave a growth [4] of 31.7%, a growth [5] of 13.9% and a growth [6] of 35.3%. The growth [7] was -28% (active), the growth [8] was -18.8% (active) and the growth [9] was 4.18% (active). For the same molecule, the growth [10] was 27%.

In the case of CCN(CC)c1ccc(/C=N/NC(=O)c2ccc(NS(C)(=O)=O)cc2)cc1, the growth [1] is reported as 20.4%, the growth [2] is reported as 32.1% and the growth [3] is reported as 73.3%. The growth [4] was 39.2%, the growth [5] was 31.1% and the growth [6] was 37.2%. The growth [7] was 4.46% (active), the growth [8] was 12.3% and the growth [9] was 9.94% (active). It also gave a growth [10] of 23.8%.

In the case of O=C(CCCCCCNC(=O)C(O)(O)C(F)(F)F)Nc1ccc(-c2ccccc2)cc1, the growth [1] is reported as 9.19% (active), the growth [2] is reported as 4.75% (active) and the growth [3] is reported as 40.4%. The growth [4] was 15.2%, the growth [5] was -3.64% (active) and the growth [6] was 28.7%. For the same molecule, the growth [7] was -41.5% (active), the growth [8] was -61.4% (active) and the growth [9] was -77.4% (active). The growth [10] was 5.07% (active).

For COc1ccc(C(C)=C(c2ccc(OCCN(C)C)cc2)c2ccc(OCCN(C)C)cc2)cc1, the growth [1] was -46.1% (active), the growth [2] was -53.5% (active) and the growth [3] was 3.78% (active). For the same molecule, the growth [4] was 12.6%, the growth [5] was -64.1% (active) and the growth [6] was 1.05% (active). The growth [7] was -82.6% (active), the growth [8] was -66.3% (active) and the growth [9] was -79.9% (active). For the same molecule, the growth [10] was -88.4% (active).

In the case of CCOP(=O)(OCC)OC[C@]12CC[C@@H](C)[C@H](C)C1C1=CC[C@@H]3[C@@]4(C)CCCNC(C)(C)[C@@H]4CC[C@@]3(C)[C@]1(C)CC2 (stereo not given in full), the growth [1] is reported as -8.25% (active), the growth [2] is reported as -30.6% (active) and the growth [3] is reported as 66.8%. For the same molecule, the growth [4] was 17%, the growth [5] was -59.1% (active) and the growth [6] was 10.9%. The growth [7] was -8.29% (active), the growth [8] was -12.6% (active) and the growth [9] was -86.3% (active). The growth [10] was -2.47% (active).

For COc1ccc(/C=N/NC(=O)c2c(N)nn(C)c2Nc2ccccc2)cc1Oc1ccccc1, the growth [1] was 87.7%, the growth [2] was 110% and the growth [3] was 88.2%. For the same molecule, the growth [4] was 88.4%, the growth [5] was 93.6% and the growth [6] was 74.9%. For the same molecule, the growth [7] was 93.8%, the growth [8] was 83.8% and the growth [9] was 95.3%. It also gave a growth [10] of 102%.

COc1ccc(C(=NNS(=O)(=O)c2ccc(C)cc2)c2ccccc2)cc1OC was tested, and the growth [1] was 96.6%, the growth [2] was 103% and the growth [3] was 90.4%. For the same molecule, the growth [4] was 94.6%, the growth [5] was 96.1% and the growth [6] was 93%. It also gave a growth [7] of 97.6%, a growth [8] of 70.3% and a growth [9] of 106%. It also gave a growth [10] of 108%.
